Source: PubChem BioAssay (NCI)
About 79,000 compounds went through this panel and 15% of them were active in at least one assay; those are over-represented in the sample as a whole. No stated cut-off is given here; in the data, active means growth inhibition above about 70%; inactive means the rest.

Experiments:
[1] = NCI Yeast Anticancer Drug Screen. Data for the rad50 strain (AID 155);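 further: 0% = growth of vehicle-only cultures of the same strain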; conditions: S. cerevisiae rad50 strain growth inhibition; at 50.0 µM; active compounds read high
Method in brief: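 Growth of the mutant yeast was measured after compound exposure and referenced to vehicle-treated cultures.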

[2] = NCI Yeast Anticancer Drug Screen. Data for the mec2-1 strain (AID 157); conditions: S. cerevisiae mec2-1 strain, at 50.0 µM, active compounds read high
Method in brief: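 mec2-1 yeast strain, carrying an alteration in DNA damage repair or cell cycle control, was exposed to compounds; growth inhibition was measured relative to vehicle-treated controls.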

[3] = NCI Yeast Anticancer Drug Screen. Data for the sgs1 mgt1 strain (AID 161);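 further: 0% = growth of cultures given vehicle only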; conditions: S. cerevisiae sgs1 mgt1 strain, at 50.0 µM, active compounds read high
Method in brief: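 Percent growth inhibition was derived by comparing compound-exposed mutant yeast with vehicle-exposed cultures. The strain carries alterations in DNA damage repair.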

[4] = NCI Yeast Anticancer Drug Screen. Data for the cln2 rad14 strain (AID 165);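 further: 0% = growth equal to vehicle treated cultures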; conditions: S. cerevisiae cln2 rad14 strain, at 50.0 µM, active compounds read high
Method in brief: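 Yeast carrying cln2 and rad14 alterations (cell cycle control and DNA damage repair) were exposed to compounds. Growth inhibition was measured against vehicle-treated controls.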

[5] = NCI Yeast Anticancer Drug Screen. Data for the bub3 strain (AID 167); conditions: S. cerevisiae bub3 mutant strain, at 50.0 µM, active compounds read high
Method in brief: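 Whole-cell yeast assay. The mutant strain was incubated with compounds, and growth inhibition was determined by comparison with vehicle-treated cells.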

[6] = NCI Yeast Anticancer Drug Screen. Data for the mlh1 rad18 strain (AID 175); conditions: S. cerevisiae mlh1 rad18 strain growth inhibition; at 50.0 µM; active compounds read high
Method in brief: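 Growth inhibition of the yeast strain was measured after compound exposure and expressed relative to vehicle-treated controls. The strain carries defined defects in DNA damage repair.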

Measured: growth inhibition

CC1SC2(C(=O)Nc3ccccc32)N(c2ccc(Cl)cc2)C1=O (stereo unspecified)
inactive: [1] 21.6% | [2] 10.3% | [3] -12.4% | [4] 23.9% | [5] 60.5% | [6] 10.7%

CCCCCCCCCCCCn1c2nc(=O)[nH]c(=O)c-2nc2ccccc21
inactive: [1] -3.35% | [2] 3.75% | [3] -8.15% | [4] 4.25% | [5] -0.2% | [6] -26.1%

C=C1C(O)CCC2(C)C1CCC1C2CCC2(C)C(C(C)CCCC(C)C)CCC12 (stereo unspecified)
inactive: [1] -5% | [2] -5.35% | [3] -3.1% | [4] -39.6% | [5] -4.4% | [6] -2.45%

CCOC(=O)C1Sc2ccccc2N=C1C (stereo unspecified)
inactive: [1] 0% | [2] -15.8% | [3] -2.45% | [4] -1.25% | [5] -10.6% | [6] 2.6%

ClC1CC2CCC1C2Br (stereo unspecified) (tested in a mixture with another compound)
inactive: [1] -19.6% | [2] -14.2% | [3] -21.1% | [4] -31.9% | [5] -0.45% | [6] -17.1%

CCOc1ccc(/C(O)=C/c2nc3ccccc3nc2/C=C(\O)c2ccc(OCC)cc2)cc1
inactive: [1] -2.1% | [2] -13.7% | [3] 16.4% | [4] -0.75% | [5] 36% | [6] 13.6%

COc1cccc2cc[nH]c12
inactive: [1] 0.2% | [2] 11.2% | [3] -9.2% | [4] 10.8% | [5] 7.7% | [6] 8.6%

CC(C)=Cc1cc(-c2cc(C=C(C)C)on2)no1
inactive: [1] 8.1% | [2] -7.05% | [3] 3.85% | [4] 1.15% | [5] -8% | [6] 4%

CCOC(=O)/C=C\SCCC(=O)O
inactive: [1] 10.1% | [2] 11.1% | [3] 15.8% | [4] 25.9% | [5] 27.1% | [6] 41.9%

O=C(c1cccs1)N(C(=S)N1CCN(c2ccccc2)CC1)c1ccccc1
inactive: [1] -2.7% | [2] -11.1% | [3] 4.55% | [4] -7.8% | [5] -30.4% | [6] -4.3%

CCOCC(OCC)OCC
inactive: [1] -4.1% | [2] 0.45% | [3] -2.55% | [4] 22.9% | [5] -5.45% | [6] 6.7%

CCCSc1nc2c(=O)n(C)c(=O)[nH]c2n1C
inactive: [1] -10.2% | [2] -1.8% | [3] -6.95% | [4] -36.3% | [5] -12.2% | [6] -3.55%

Cc1cccc(-c2cc(=O)c3c(C)ccnc3[nH]2)c1
inactive: [1] 10.3% | [2] -1% | [3] -0.85% | [4] -4.5% | [5] -3.3% | [6] -12.9%

Oc1c(/N=N/C(=S)NCCCN2CCN(CCCNC(=S)/N=N/c3[nH]c4ccccc4c3O)CC2)[nH]c2ccccc12
inactive: [1] 22.8% | [2] 6.45% | [3] 20.6% | [4] -2.7% | [5] -17.8% | [6] 14.9%

COC(=O)c1[nH]c(C)c(C(=O)OC)c1C
inactive: [1] -8.5% | [2] -27.7% | [3] -3.1% | [4] -5% | [5] -13.2% | [6] -12.8%

C=C(C)CN(CC(=C)C)c1nc(N)nc(N)n1
inactive: [1] -35.2% | [2] -2.95% | [3] -21.9% | [4] -43.5% | [5] -2.1% | [6] -13.1%

Cc1ccc(S(=O)(=O)c2c(N)c3nccn3c3nc4ccccc4nc23)cc1
inactive: [1] -52.2% | [2] -68.2% | [3] -77.5% | [4] -38.8% | [5] -62.1% | [6] -88.8%

O=c1oc2ccccc2c(O)c1[N+](=O)[O-]
inactive: [1] 10.6% | [2] -11.2% | [3] -6.4% | [4] 2.7% | [5] -7.15% | [6] 3.65%

CS(=O)CC1OC2OC3C(CO)OC(OC4C(CO)OC(OC5C(CO)OC(OC6C(CO)OC(OC7C(CO)OC(OC8C(CO)OC(OC1C(O)C2O)C(O)C8O)C(O)C7O)C(O)C6O)C(O)C5O)C(O)C4O)C(O)C3O (stereo unspecified)
inactive: [1] -1.9% | [2] -17.4% | [3] -8.55% | [4] -21.4% | [5] -8% | [6] 10.2%

CC(=O)c1c(-c2ccc(Cl)cc2)c(C#N)c(=S)n(C2OC(CO)C(O)C(O)C2O)c1C (stereo unspecified)
inactive: [1] -2.85% | [2] -6.3% | [3] 6.15% | [4] 14.8% | [5] -5.15% | [6] 12.2%

O=[N+]([O-])c1ccc(N/N=C/c2ccccc2Cl)cc1
inactive: [1] 8% | [2] 12.4% | [3] 26.4% | [4] -1.3% | [5] 36.4% | [6] 31.4%
